In PubChem BioAssay:
The source made the active and inactive calls. Unless noted, no rule for the calls is given here.

Tests used:
[1] = tested on: Wnt5a (protein binding on small-molecule microarray); test: small molecules binding Wnt5a protein – biophysical, small-molecule microarray, 635/667 nm fluorescence, primary screen (AID 1142); details: 635 nm fluorescence, higher = more signal;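 also: fluorescence read at 667 nm with signal to noise per printed feature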
[2] = ATP-based viability of Huh7 replicon cells – cell-based, CellTiter-Glo luminescence, basal, 48 h, cytotoxicity control for HCV replication inhibitor project, primary screen (AID 1143); details: higher = more signal, called active from +8 up or from −8 down;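 also: Huh7 hepatoma cells carrying a hepatitis C replication reporter with no stimulus; test concentration not given here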
[3] = Pseudomonas biofilm growth suppression – PAO1 strain, BacTiter-Glo luminescence, LB-PBS, primary screen (AID 1144); details: P. aeruginosa PAO1 biofilm, 12 h, higher = more signal
[4] = basal CRE-LacZ reporter activity in PC12 – cell-based, unstimulated, primary screen (AID 1145); details: no forskolin, luminescence, 4.5 h, higher = more signal, called active from +8 up or from −8 down
[5] = forskolin-driven CRE-LacZ activity in PC12 – cell-based, CRE-LacZ reporter, forskolin-stimulated, primary screen (AID 1146); details: luminescence, 4.5 h, higher = more signal, called active from +8 up or from −8 down;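 also: PC12 cells with 6xCRE LacZ reporter stimulated by forskolin 10 µM; beta-galactosidase reporter signal reflecting CREB driven transcription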
[6] = target: Streptavidin (Streptomyces avidinii) (UniProt P22629); test: compounds binding control protein streptavidin – biophysical, small-molecule microarray, 635/667 nm fluorescence, artefact control for SMM compound annotation, primary screen (AID 1147); details: higher = more signal;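 also: signal reflects streptavidin binding to arrayed compounds as a control protein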
Sequence of Streptavidin (Streptomyces avidinii) (P22629 whole entry, looked up): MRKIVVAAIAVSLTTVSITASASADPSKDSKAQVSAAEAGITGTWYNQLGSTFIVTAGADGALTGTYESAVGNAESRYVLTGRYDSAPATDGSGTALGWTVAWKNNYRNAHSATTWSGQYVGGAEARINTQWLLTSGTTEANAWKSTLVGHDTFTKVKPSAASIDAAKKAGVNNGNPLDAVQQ

[7] = probe aInhba binding on compound microarray – biochemical, small-molecule microarray, 635/667 nm fluorescence, primary screen (AID 1148); details: higher = more signal;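 also: score merges 667nm spot fluorescence with signal-to-noise for antibody binding to printed compounds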
Torsin-1A (Homo sapiens) [8] = target: Torsin-1A (Homo sapiens) (UniProt O14656); test: TOR1A wild-type binding on microarray – cell lysate, small-molecule microarray, lysate, 635/667 nm, primary screen (AID 1149); details: COS7 hTOR1A-WT lysate, 635 nm fluorescence, higher = more signal
Sequence of Torsin-1A (Homo sapiens) (O14656 whole entry, looked up): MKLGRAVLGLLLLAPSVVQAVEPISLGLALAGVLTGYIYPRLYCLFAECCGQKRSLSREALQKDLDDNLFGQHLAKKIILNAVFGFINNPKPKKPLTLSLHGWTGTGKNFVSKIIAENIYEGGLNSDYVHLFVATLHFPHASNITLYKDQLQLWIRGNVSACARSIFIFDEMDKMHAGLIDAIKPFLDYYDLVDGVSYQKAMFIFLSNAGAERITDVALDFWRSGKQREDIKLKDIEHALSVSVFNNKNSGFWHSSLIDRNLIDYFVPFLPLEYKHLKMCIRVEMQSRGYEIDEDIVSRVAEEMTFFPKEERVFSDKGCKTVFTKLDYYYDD

Torsin-1A (Homo sapiens) [9] = target: Torsin-1A (Homo sapiens) (UniProt O14656); test: torsin A mutant lysate binding on microarrays – cell lysate, small-molecule microarray, COS7 lysate, 635/667 nm fluorescence, primary screen (AID 1150); details: COS7 hTOR1A mutant lysate, 635 nm fluorescence, higher = more signal;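 also: score pools 667 nm emission and signal to noise measuring lysate protein binding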
[10] = tested on: Sonic hedgehog protein (Shh); test: Sonic hedgehog microarray binding compounds – biochemical, small-molecule microarray, 635/667 nm fluorescence, primary screen (AID 1151); details: 635 nm fluorescence, higher = more signal;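 also: Shh protein binding to compounds spotted on small-molecule microarray slides; score combines spot fluorescence intensity with signal-to-noise across triplicate slides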
[11] = optical density shifts of acrAB sulA E. coli – strain DRC41, OD650, 48 h, E. coli filamentation inducer project, primary screen (AID 1152); details: higher = more signal, called active from +8 up or from −8 down;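 also: E. coli MC1000 strain DRC41 lacking acrAB efflux pump and sulA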
[12] = probe aLefty1 binding on compound microarray – biochemical, small-molecule microarray, 635/667 nm fluorescence, primary screen (AID 1153); details: higher = more signal;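 also: score merges spot fluorescence with signal-to-noise ratio from the scanned slide images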
[13] = plasmodial surface anion channel blockers, osmotic lysis – cell-based, P. falciparum Indochina, OD700, 1 h, primary screen (AID 1154); details: P. falciparum Indochina infected RBC osmotic lysis, higher = more signal, called active from +8 up or from −8 down
[14] = plasmodial surface anion channel blockers, osmotic lysis – cell-based, P. falciparum Indochina, OD700, 2 h, primary screen (AID 1155);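 also: lysis reports solute entry through the parasite surface anion channel PSAC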; details: P. falciparum Indochina infected erythrocytes, higher = more signal, called active from +8 up or from −8 down
[15] = changes in parasitized red cell lysis, either direction – P. falciparum Indochina, OD700, 3 h, PSAC antagonist project, primary screen (AID 1156); details: P. falciparum-infected erythrocytes, osmotic lysis, higher = more signal, called active from +8 up or from −8 down
[16] = plasmodial surface anion channel blockers, osmotic lysis – cell-based, P. falciparum Indochina, OD700, 18 h, primary screen (AID 1157); details: P. falciparum Indochina infected erythrocytes, osmotic lysis OD700, 18 h; higher = more signal, called active from +8 up or from −8 down
[17] = S6 kinase pathway phospho-S6 level changes – cell-based, A549, cytoblot, luminescence, serum-stimulated, primary screen (AID 1158); details: 5 h, higher = more signal;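 also: serum-stimulated A549 lung adenocarcinoma cells; signal is phosphorylated S6 detected by cytoblot immunostaining with HRP secondary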
[18] = target: NADPH oxidase 2 (Homo sapiens) (UniProt P04839); test: compounds shifting NOX2 Amplex Red fluorescence – cell-based, HEK293-NOX2, PMA-stimulated, NOX inhibitor project, primary screen (AID 1159); details: 45 min, higher = more signal, called active from +8 up or from −8 down; also: test concentration not given here
Sequence of NADPH oxidase 2 (Homo sapiens) (P04839 whole entry, looked up): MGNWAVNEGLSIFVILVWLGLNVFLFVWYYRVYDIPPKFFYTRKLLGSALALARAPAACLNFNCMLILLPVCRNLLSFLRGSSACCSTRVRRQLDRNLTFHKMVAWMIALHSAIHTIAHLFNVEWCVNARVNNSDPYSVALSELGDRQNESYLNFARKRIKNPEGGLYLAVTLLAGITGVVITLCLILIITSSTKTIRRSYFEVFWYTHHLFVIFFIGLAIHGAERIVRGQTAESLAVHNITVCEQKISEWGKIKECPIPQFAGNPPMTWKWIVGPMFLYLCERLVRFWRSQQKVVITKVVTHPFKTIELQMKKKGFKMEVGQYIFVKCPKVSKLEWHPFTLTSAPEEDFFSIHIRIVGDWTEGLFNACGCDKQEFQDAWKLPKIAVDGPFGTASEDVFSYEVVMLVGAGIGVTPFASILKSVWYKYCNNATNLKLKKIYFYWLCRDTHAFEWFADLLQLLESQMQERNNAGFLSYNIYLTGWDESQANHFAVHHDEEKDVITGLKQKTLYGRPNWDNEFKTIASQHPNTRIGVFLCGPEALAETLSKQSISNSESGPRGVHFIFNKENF

[19] = target: NADPH oxidase 4 (Homo sapiens) (UniProt Q9NPH5); test: compounds shifting NOX4 Amplex Red fluorescence – cell-based, HEK293-NOX4, tetracycline-induced, NOX inhibitor project, primary screen (AID 1160); details: HEK293-NOX4, Amplex Red H2O2 fluorescence, 45 min; higher = more signal, called active from +8 up or from −8 down
Sequence of NADPH oxidase 4 (Homo sapiens) (Q9NPH5 whole entry, looked up): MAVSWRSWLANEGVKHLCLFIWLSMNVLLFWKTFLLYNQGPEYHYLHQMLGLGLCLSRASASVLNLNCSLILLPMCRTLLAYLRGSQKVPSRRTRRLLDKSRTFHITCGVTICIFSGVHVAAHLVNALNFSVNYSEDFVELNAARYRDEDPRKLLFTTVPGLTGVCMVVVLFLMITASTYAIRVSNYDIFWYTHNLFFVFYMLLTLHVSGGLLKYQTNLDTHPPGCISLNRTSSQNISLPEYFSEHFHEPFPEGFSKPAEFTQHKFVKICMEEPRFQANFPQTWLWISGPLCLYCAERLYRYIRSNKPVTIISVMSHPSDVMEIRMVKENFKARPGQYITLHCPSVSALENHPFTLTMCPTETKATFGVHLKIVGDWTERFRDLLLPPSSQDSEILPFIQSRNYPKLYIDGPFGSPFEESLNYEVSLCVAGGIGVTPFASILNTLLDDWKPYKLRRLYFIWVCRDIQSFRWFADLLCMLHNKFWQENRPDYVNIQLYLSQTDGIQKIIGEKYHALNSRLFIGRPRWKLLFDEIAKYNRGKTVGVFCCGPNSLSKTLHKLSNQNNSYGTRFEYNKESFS

[20] = target: NADPH oxidase 5 (Homo sapiens) (UniProt Q96PH1); test: compounds shifting NOX5 Amplex Red fluorescence – cell-based, HEK293-NOX5, NOX inhibitor project, primary screen (AID 1161); details: HEK293-NOX5, ionomycin, 45 min, higher = more signal
Sequence of NADPH oxidase 5 (Homo sapiens) (Q96PH1 whole entry, looked up): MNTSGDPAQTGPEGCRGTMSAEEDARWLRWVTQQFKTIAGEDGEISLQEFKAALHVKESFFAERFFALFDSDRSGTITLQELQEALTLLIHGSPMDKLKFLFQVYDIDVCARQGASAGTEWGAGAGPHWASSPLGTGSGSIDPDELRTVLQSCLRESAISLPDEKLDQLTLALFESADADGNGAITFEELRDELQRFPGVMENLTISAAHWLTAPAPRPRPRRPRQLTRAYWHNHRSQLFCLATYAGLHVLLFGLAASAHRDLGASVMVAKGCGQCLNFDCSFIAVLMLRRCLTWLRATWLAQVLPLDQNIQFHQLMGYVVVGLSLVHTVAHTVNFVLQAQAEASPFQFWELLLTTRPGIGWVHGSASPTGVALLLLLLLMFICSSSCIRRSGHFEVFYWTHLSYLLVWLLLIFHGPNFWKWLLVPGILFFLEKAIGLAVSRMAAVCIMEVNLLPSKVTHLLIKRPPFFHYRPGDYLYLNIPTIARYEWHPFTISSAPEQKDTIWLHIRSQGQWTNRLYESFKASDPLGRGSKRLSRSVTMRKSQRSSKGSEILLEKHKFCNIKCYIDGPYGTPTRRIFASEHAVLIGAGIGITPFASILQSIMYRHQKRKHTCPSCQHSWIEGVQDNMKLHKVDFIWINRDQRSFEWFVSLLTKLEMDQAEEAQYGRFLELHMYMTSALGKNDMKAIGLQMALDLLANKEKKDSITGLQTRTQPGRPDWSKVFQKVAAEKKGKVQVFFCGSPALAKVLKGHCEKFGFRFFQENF

| SMILES | composite z-score [1] | z-score [2] | z-score [3] | z-score [4] | z-score [5] | composite z-score [6] | composite z-score [7] | composite z-score (Torsin-1A (Homo sapiens) [8]) | composite z-score (Torsin-1A (Homo sapiens) [9]) | composite z-score [10] | z-score [11] | composite z-score [12] | z-score [13] | z-score [14] | z-score [15] | z-score [16] | z-score [17] | z-score [18] | z-score [19] | z-score [20] |
| --- | --- | --- | --- | --- | --- | --- | --- | --- | --- | --- | --- | --- | --- | --- | --- | --- | --- | --- | --- | --- |
| CN(C)CCCNC(=O)[C@@H]1c2ccccc2C(=O)N(C2CCCCC2)[C@H]1c1ccc(CO)cc1 | 0.76 | -0.395 (inactive) | -0.312 (inactive) | 1.24 (inactive) | -0.291 (inactive) | 0.139 | 0.271 | 0.567 | 1.03 | 1.81 | 0.196 (inactive) | 0.2 | 1.1 (inactive) | -0.541 (inactive) | 1.67 (inactive) | 0.253 (inactive) | 0.189 | 0.2 (inactive) | 0.197 (inactive) | -0.301 |
| Cc1ccccc1C(O)C1C=CC2C(=O)NC(=O)C2N1Nc1ccc(Cl)cc1Cl (stereo not given) | -0.0864 | -0.702 (inactive) | -0.274 (inactive) | 1.01 (inactive) | -0.569 (inactive) | 0.878 | 0.319 | -0.192 | 0.244 | -0.232 | -1.87 (inactive) | 0.219 | 1.81 (inactive) | 1.35 (inactive) | -1.11 (inactive) | 0.975 (inactive) | -0.649 | -0.254 (inactive) | -4.79 (inactive) | -2.02 |
| CCCC=C(CCC)[C@@H](NS(=O)(=O)c1cccc2cccnc12)c1ccc(-c2ccccc2)cc1 | 0.702 | -1.52 (inactive) | 0.923 (inactive) | -0.379 (inactive) | 0.415 (inactive) | 1.42 | 0.475 | 0.274 | 0.371 | 0.632 | -1.37 (inactive) | 0.396 | 0.012 (inactive) | 0.451 (inactive) | 1.24 (inactive) | 0.913 (inactive) | 0.389 | -0.876 (inactive) | 1.59 (inactive) | 2.39 |
| C=C(/C(=C/C[C@H](OC(=O)c1ccncc1)c1cccc(OCCO)c1)c1cnc2ccccc2c1)C(C)C | 0.518 | -7.81 (inactive) | 0.503 (inactive) | 30.3 (active) | -0.386 (inactive) | 0.929 | -0.05 | -0.382 | -0.22 | 2.23 | -0.599 (inactive) | -0.0046 | 6.01 (inactive) | 2.44 (inactive) | -2.09 (inactive) | 0.626 (inactive) | -0.787 | -4.67 (inactive) | -0.946 (inactive) | -1.49 |
